This is a sample that favours compounds with a hit; in the whole collection about 2% have one here.
S1P4 antagonist = antagonists of human S1P4 receptor | O95977 | S1P4-expressing cells, antagonist mode, reporter read-out | inhibition, % at 4.98 µM | 0.26% of 220,000 active | AID 1510; in the data active means inhibition above about 29%;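 further: 0% = wells stimulated with agonist and 100% = vehicle wells without agonist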
S1P4 agonist = activates the human S1P4 receptor | O95977 | 0.35% of 220,000 active | activation, % at 4.98 µM | S1P4-expressing cell line, agonist reporter assay; in the data active means activation above about 11%;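 further: 0% = DMSO vehicle and 100% = reference agonist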
S1P3 antag = S1P3 (human) receptor antagonism. inhibition, % at 4.98 µM. Q99500. 0.27% of 170,000 active. CHO S1P3 NFAT-BLA reporter, FRET fluorescence, antagonist mode;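 active means inhibition above the plate cutoff, the mean inhibition of test wells on that plate plus 3 SD, cut at about 28% in these data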;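 further: cells challenged with S1P at its EC80 of 0.8 µM; blue over green emission ratio from cleaved BLA substrate after 4 h stimulation; 0% = S1P-stimulated wells and 100% = unstimulated DMSO-only wells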
EP2 modulator = modulates human prostaglandin E2 receptor EP2 signaling; P43116; EP2-expressing cells, cAMP HTRF FRET, PGE2 co-stimulation; induction, % at 25 µM; 0.83% of 260,000 active; AID 940;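 active means compounds whose cAMP rise, as percent of the full-agonist control response, exceeds 60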;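 further: rat C6 glioma line stably carrying human EP2 under a CMV promoter; the protocol text gives 20 µM as final concentration; 100% = response of wells given 1 µM PGE2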
EP2 antag = EP2 receptor (human) inhibition | 0.52% of 260,000 active | inhibition, % at 25 µM | AID 1422 | C6 glioma cells expressing human EP2, cAMP TR-FRET; cells stimulated with saturating PGE2;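 active means percent inhibition above 40 after rounding to a whole number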;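 further: rat C6 glioma host cells with rolipram phosphodiesterase inhibitor present; the protocol text gives 20 µM as final concentration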
S1P4 antag cf = confirmation of human S1P4 receptor antagonists. shares compounds with S1P4 antagonist. S1P4-expressing cell line, antagonist mode, reporter read-out. inhibition, % at 4.98 µM. 71% of 520 active. AID 1524; in the data active means inhibition above about 30%
S1P1 antag = counter-screen for S1P4 antagonists: antagonists of human S1P1. shares compounds with S1P4 antagonist. cell-based S1P1 antagonist counterscreen, inhibition. inhibition, % at 4.98 µM. 37% of 520 active. AID 1564; in the data active means inhibition above about 40%;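 further: receptor stimulated with S1P near its EC80; 0% = agonist stimulated wells and 100% = vehicle only wells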
Target sequence (P21453 whole entry, looked up): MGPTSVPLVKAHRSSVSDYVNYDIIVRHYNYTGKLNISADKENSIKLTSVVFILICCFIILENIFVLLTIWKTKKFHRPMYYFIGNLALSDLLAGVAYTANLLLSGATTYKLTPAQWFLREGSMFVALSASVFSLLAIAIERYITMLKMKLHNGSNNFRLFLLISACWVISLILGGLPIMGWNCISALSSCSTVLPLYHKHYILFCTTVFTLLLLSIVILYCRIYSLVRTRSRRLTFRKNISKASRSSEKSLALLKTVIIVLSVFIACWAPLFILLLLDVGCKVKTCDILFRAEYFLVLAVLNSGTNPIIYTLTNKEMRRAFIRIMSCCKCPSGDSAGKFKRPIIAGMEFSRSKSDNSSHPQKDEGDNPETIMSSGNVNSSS
* marks the source's active call; other numbers are inactive results; · = not tested or not shown; ! = a repeat was not active.

SMILES | S1P4 antagonist | S1P4 agonist | S1P3 antag | EP2 modulator | EP2 antag | S1P4 antag cf | S1P1 antag
COC(=O)c1c(NC(=O)c2ccc(OC)c(OC)c2)sc(C(=O)Nc2cc(C)cc(C)c2)c1C | · | · | · | 5 | 6 | · | ·
COc1ccc(OC)c(NC=C2C(=O)OC(C)(C)OC2=O)c1 | -8 | 0 | -14 | 9 | 9 | · | ·
COc1ccc(OC)c(NC=C2C(=O)OC3(CCCCC3)OC2=O)c1 | 32* | 4 | -16 | -16 | 7 | -19 | -3
COc1ccc(-c2cc(C#N)nc(Cl)n2)cc1 | 57* | -2 | -7 | -8 | 5 | 97* | 28
N#Cc1nccnc1S(=O)(=O)c1cccs1 | 41* | 0 | 4 | -42 | 30 | 97* | 56*
O=C(Nc1cccc(NC(=O)c2cccs2)c1)c1ccc([N+](=O)[O-])o1 | 56* | -2 | 12 | -43 | 23 | 66* | 62*
CCCCn1c(SCC(N)=O)nc2ccc(N3CCOCC3)cc2c1=O | 1 | -3 | · | -15 | 21 | · | ·
CC1CC(C)CN(C(=O)Cn2nc3c4ccccc4nc(C4CC4)n3c2=O)C1 (centres undefined) | · | · | · | -29 | 4 | · | ·
CSc1ncc(C(=O)N2CCN(CCOc3ccccc3Cl)CC2)cn1 | · | · | · | -68 | 11 | · | ·
COc1ccc(C(=O)N2CCn3c(nnc3C3CC3)C2)cc1OC | · | · | · | -12 | 6 | · | ·
Cn1c2c(c(=O)n(C)c1=O)C(C(F)(F)F)(C(F)(F)F)N=C(c1ccc(Cl)cc1)N2 | 51* | 1 | · | 11 | 8 | 21 | -19
CCN(C(=O)c1ccc(OC)c(OC)c1)c1nnc(-c2ccccc2C)s1 | · | · | · | -21 | 11 | · | ·
COc1cccc(C(=O)N2CCCC(c3nc(-c4ccc(Cl)cc4)no3)C2)c1OC (centres undefined) | · | · | · | -8 | 4 | · | ·
CCC(=O)N1CCN(c2ccc(NC(=O)c3ccc([N+](=O)[O-])o3)cc2Cl)CC1 | 56* | -1 | -3 | -41 | 25 | 113* | 44*
Cc1ccc(NS(=O)(=O)c2cc(OCC(N)=O)c(C)cc2Cl)cc1C | -115 | 2 | · | -23 | 8 | · | ·
O=C(Nc1nnc(CCS(=O)(=O)c2cc(Cl)ccc2Cl)s1)C1CCCCC1 | · | · | · | -19 | 6 | · | ·
O=C(Nc1ccc(S(=O)(=O)N2CCOCC2)cc1)c1ccc([N+](=O)[O-])o1 | 68* | 1 | 3 | -43 | 49* | 85* | 36
O=C(Nc1nnc(SCc2ccc(F)cc2)s1)c1ccccn1 | 31* | 0 | 14 | -14 | 9 | 101* | 73*
OC(c1cc(C(F)(F)F)nc2c(C(F)(F)F)cccc12)C1CCCCN1 (centres undefined) | · | · | · | -22 | 16 | · | ·
CC1(C)Cc2c(sc3c2c(=N)n(Cc2ccco2)c(=O)n3Cc2ccc(Cl)cc2)CO1 | -18 | -1 | · | 61* | 13 | · | ·
CN(C)/N=C/C=C1\CCC/C(=C\c2ccc(F)c(F)c2)C1=O | 29* | 1 | -3 | 2 | 1 | 34* | 42*
COC(=O)C1=C(C)Nc2ncnn2C1c1ccc(OC)cc1 (centres undefined) | · | · | · | -21 | 5 | · | ·
CCOC(=O)c1cccc(NC(=O)/C=C/c2cccc([N+](=O)[O-])c2)c1 | -10 | -1 | · | 13 | 4 | · | ·
O=C(OCn1ncc(Br)c(Br)c1=O)c1ccccc1Cl | 48* | -1 | · | 21 | 28 | 115* | 29
Brc1ccc(-c2nnc(Cc3ccccc3)o2)cc1 | 1 | 1 | 12 | -31 | 7 | · | ·
SMILES | S1P4 antagonist | S1P4 agonist | S1P3 antag | EP2 modulator | EP2 antag | S1P4 antag cf | S1P1 antag
Nc1ncnc2c1ncn2C1OC(CO)C(O)C1O (centres undefined) | 39* | -2 | -18 | 31 | 11 | 67* | 41*
CC(=O)O[C@H]1CC[C@]2(C)C3=CC(=O)[C@@]4(C)C(C[C@@H]5OC6(OCC(C)CC6Br)[C@@H](C)[C@@H]54)C3CC[C@H]2C1 (some centres undefined) | · | · | · | -4 | 7 | · | ·
O=C1C(Cl)=C(Nc2ccc3cn[nH]c3c2)C(=O)c2ccccc21 | 62* | 1 | 9 | -18 | 18 | 95* | 91*
O=C(COc1ccccc1)Nc1cccc2nsnc12 | -3 | 1 | 18 | 18 | 9 | · | ·
Cc1ccc(NN2C(=O)C=C(c3ccccc3)C2=O)cc1 | 37* | 0 | 15 | -93 | 48* | 57* | 36
Nc1cccc2c1C(=O)N(C(=O)c1cccc(S(=O)(=O)N3CCCC3)c1)C2=O | 31* | -1 | · | -4 | 10 | 18 | 23
CC1CCc2c(sc3nc(C4CC4)n4c(SCC(=O)NCc5ccco5)nnc4c23)C1 (centres undefined) | · | · | · | 28 | 10 | · | ·
CNC(=O)CSc1nnc(-c2cccc(S(=O)(=O)N3CCOCC3)c2)n1-c1ccc(F)cc1 | -19 | -1 | -23 | 30 | 6 | · | ·
CNc1nc(-c2ccc(OC)cc2)c(-c2ccc(OC)cc2)s1 | -8 | 1 | -12 | -4 | 2 | · | ·
CC(C)(C)c1ccc(OCc2ccc(C(=O)N/N=C/c3ccc(O)c(O)c3)cc2)cc1 | 33* | 0 | 8 | -15 | 12 | 63* | 27
Cc1ccc(NC(=O)CSc2nc(C3CC3)nc3ccccc23)c(C)c1 | · | · | · | -2 | 8 | · | ·
CCCCS(=O)(=O)/C=C\C=C/S(=O)(=O)CCCC | 99* | -4 | · | -35 | · | 117* | 62*
COc1cc(C2/C(=C(/O)c3ccc(F)cc3)C(=O)C(=O)N2CC2CCCO2)ccc1O (centres undefined) | · | · | · | 19 | 9 | · | ·
Cc1cccc(C)c1NC(=O)COC(=O)c1nonc1N | 29* | 1 | 4 | 2 | 10 | -7 | 10
COc1ccc2cc3cc(C(=O)NCc4ccc5c(c4)OCO5)oc3nc2c1 | -31 | 0 | -7 | -35 | · | · | ·
COc1ccc(N2C(=O)CC(N3CCN(S(=O)(=O)c4ccc(Cl)cc4)CC3)C2=O)cc1 (centres undefined) | 30* | 0 | -10 | -15 | 7 | -7 | -6
CCOC(=O)c1c(NC(=O)OC)sc(C(=O)N(C)C)c1C | 44* | 2 | · | 39 | 6 | -1 | -3
O=C1c2cccc3c([N+](=O)[O-])ccc(c23)C(=O)N1c1ccccn1 | 105* | -3 | · | -42 | 19 | 113* | 151*
O=C(Nc1nnc(-c2ccc3c(c2)CCCC3)o1)c1ccccc1 | 31* | 2 | · | 22 | 14 | 102* | 96*
CCN1CCN(c2ccc(NC(=O)c3ccc([N+](=O)[O-])o3)cc2Cl)CC1 | 86* | -3 | 0 | -156 | 116*! | 75* | 67*
Cc1ccc(C2=Nc3ccccc3SC(c3cccc([N+](=O)[O-])c3)C2)cc1 (centres undefined) | 45* | 1 | 3 | 22 | 5 | 12 | 6
C=CCOC(=O)C1=C(C)N=C2SCCC(=O)N2C1c1ccc(OC(=O)c2ccco2)cc1 (centres undefined) | 38* | 0 | · | 0 | 6 | 59* | 52*
O=C(O)CCn1c(=O)[nH]c2ccccc2c1=O | 36* | -2 | -29 | 1 | 9 | 0 | -12

Assay outcomes from PubChem.
